Data reported in PubChem BioAssay (NCI).
Compounds without any hit were thinned out: in the full panel of roughly 83,000, 20% have a hit.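 The test compound was applied at a single concentration to cells in 96-well plates for 48 hours, and percent growth was recorded.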 Activity calls are given as the source filed them. Rule for the calls: active = growth percent below 10; inactive = the rest.

How the values were obtained:
Assay in all cases: NCI-60 one-dose screen, 48 h (100 = growth as untreated, 0 = no growth, -100 = all killed)
Details in all cases: 10 µM unless noted
[1] = system: NCI-H23 lung
[2] = system: NCI-H226 lung
[3] = system: NCI-H322M lung
[4] = system: HOP-62 NSCLC
[5] = system: NCI-H460 lung
[6] = system: HOP-92 NSCLC
[7] = system: NCI-H522 lung
[8] = system: A549/ATCC NSCLC
[9] = system: 786-0 renal
[10] = system: COLO 205 colon
[11] = system: DU-145 prostate
[12] = system: K-562 leukemia
[13] = system: MALME-3M melanoma
[14] = system: MDA-MB-231 breast
[15] = system: RXF 393 renal
[16] = system: SF-268 CNS
[17] = system: SF-295 CNS
[18] = system: SF-539 CNS
[19] = system: UACC-257 melanoma
[20] = system: M14 melanoma

Measured: growth

Cc1ccccc1N1CCN(C(=S)c2ccccc2)CC1
active: [19] -18%
inactive: [1] 81.3% | [2] 92.1% | [3] 102% | [4] 95.2% | [5] 92.4% | [6] 97.9% | [7] 47.8% | [8] 87.4% | [9] 103% | [10] 106% | [11] 114% | [12] 107% | [13] 103% | [14] 93.9% | [15] 96.6% | [16] 105% | [17] 69.5% | [18] 94.7% | [20] 101%

COc1ccc(C2[C@@H](c3ccccc3)C(=O)N2c2cc(OC)c(OC)c(OC)c2)cc1F (stereo not given in full)
inactive: [1] 25.3% | [2] 66.6% | [3] 38.2% | [4] 19.1% | [6] 28.1% | [9] 13.9% | [11] 11% | [13] 69.1% | [14] 32.3% | [15] 13.5% | [16] 31.5% | [18] 14.8% | [19] 20.8%
active: [5] 5.92% | [7] -34.2% | [8] 8.88% | [10] -48.2% | [12] 5.35% | [17] 0.875% | [20] 4.59%

Cn1c2ccccc2c2c3c(c4c5cc(Br)ccc5n(C)c4c21)C(=O)N(O)C3=O
active: [1] 2.91% | [4] 0.364% | [5] 4.42% | [11] -50.7% | [14] -32% | [15] -24.8% | [16] -0.663% | [18] -27.7% | [20] -5.5%
inactive: [2] 14.8% | [3] 31.8% | [6] 40.8% | [7] 25.4% | [8] 40.3% | [9] 14.6% | [10] 23.2% | [12] 10.4% | [13] 42.4% | [17] 25.9% | [19] 48.6%

CS(=O)(=O)Nc1cc(-c2ccc3ncnc(Nc4ccc(OCc5ccccn5)c(Cl)c4)c3c2)cnc1Cl
active: [1] -8.13% | [3] 9.88% | [5] 9.64% | [6] -6.05% | [7] -18.3% | [10] -90.9% | [13] -35.7% | [14] 2.29% | [15] -31.4% | [17] -2.49% | [18] -11.7%
inactive: [2] 21.2% | [4] 15.3% | [8] 11.8% | [9] 22.2% | [11] 16.5% | [12] 21.1% | [16] 10.9% | [19] 14.3% | [20] 30%

COc1ccc(-c2nc3ccc(C)cc3c3c2c(=O)n(C)c(=O)n3C)cc1OC
inactive: [1] 98.8% | [2] 108% | [3] 118% | [4] 112% | [5] 112% | [6] 99.2% | [7] 107% | [8] 89.9% | [9] 103% | [10] 109% | [11] 108% | [12] 107% | [13] 111% | [14] 102% | [15] 99.2% | [16] 100% | [17] 91.3% | [18] 108% | [19] 114% | [20] 109%

COCCOC(C)C(/C=N/NC(N)=S)=N/NC(N)=S (stereo not given)
inactive: [1] 49.8% | [2] 72.2% | [3] 89.8% | [4] 72.4% | [5] 85.8% | [6] 101% | [7] 94.5% | [8] 78.3% | [9] 99.3% | [10] 90.6% | [11] 102% | [12] 37.6% | [13] 94.3% | [14] 68% | [15] 97.2% | [16] 83.4% | [17] 76.2% | [18] 91.9% | [19] 34.5% | [20] 65.5%

Cc1ccc(Cc2cnc(NC(=O)/C=C/c3ccc(C)o3)s2)cc1
inactive: [1] 56% | [2] 69.9% | [3] 48.1% | [4] 53.6% | [5] 12% | [6] 59.5% | [7] 19.3% | [8] 35.7% | [9] 42% | [10] 23.2% | [11] 33.9% | [12] 18.6% | [13] 35.2% | [14] 67.9% | [15] 41.6% | [16] 52.9% | [17] 23.6% | [18] 23.6% | [19] 62.5% | [20] 12.1%

O=C(/C=C/C12c3ccccc3C(c3ccccc31)C1C(=O)NC(=O)C12)c1ccco1 (stereo not given)
active: [11] -0.301% | [15] 1.72%
inactive: [1] 28.7% | [2] 81.6% | [3] 30.2% | [4] 17.7% | [5] 11% | [6] 24% | [7] 17% | [8] 55.4% | [9] 41.1% | [10] 45.8% | [12] 12.9% | [13] 49.3% | [14] 40.3% | [16] 28.7% | [17] 41.9% | [18] 30.8% | [19] 44.9% | [20] 46.6%

COC1C(O)CC(OC2CC(OC3CC(O[C@@H]4C(=O)c5c(cc6cc(OC7CC(OC8CC(O)C(O)C(C)O8)C(O)C(C)O7)c(C)c(O)c6c5O)CC4[C@H](OC)C(=O)O)OC(C)C3O)OC(C)C2O)OC1C (stereo not given in full)
inactive: [3] 14.5% | [5] 13.5% | [6] 20.4% | [9] 34.7% | [10] 14.7% | [11] 22.3% | [12] 21.2% | [13] 13.9% | [14] 48.4% | [16] 28.4% | [17] 10.9% | [20] 35.4%
active: [1] 6.6% | [2] -36.1% | [4] 1.26% | [7] -13.7% | [8] 8.44% | [15] -45.7% | [18] 5.86% | [19] -8.56%

CC1SC(c2ccccc2O)N(NC(=O)CCC(=O)c2nc3ncccc3[nH]2)C1=O (stereo not given)
inactive: [1] 86.5% | [2] 80.7% | [3] 93.4% | [4] 87.8% | [5] 103% | [6] 79.2% | [7] 95.5% | [8] 96.2% | [9] 90.3% | [10] 110% | [11] 102% | [12] 109% | [13] 94% | [14] 103% | [15] 96.4% | [16] 95.7% | [17] 96.2% | [18] 93.1% | [19] 99.4% | [20] 97.6%

CN1CCN(Cc2ccc(NC(=O)c3cncc(C#Cc4cnc(N)cc4C#N)c3)cc2C(F)(F)F)CC1
active: [2] 7.61% | [5] 7.15% | [6] -5.52% | [7] 9.51% | [10] -31.2% | [13] -4.04% | [14] 6.83% | [18] -12% | [19] 3.84% | [20] -23.1%
inactive: [1] 15.3% | [3] 17% | [4] 12.1% | [8] 19.2% | [9] 24.9% | [11] 21.1% | [12] 15.9% | [15] 13.4% | [16] 23.5% | [17] 24.5%

COc1cc(-c2ccc(-c3ccc(C(=N)N)cc3)s2)cc(OC)c1OC
active: [10] -41.8% | [12] 1.05%
inactive: [1] 84.4% | [2] 82.5% | [3] 73.2% | [4] 59.1% | [5] 37.1% | [6] 43.4% | [7] 62.4% | [8] 75.4% | [9] 69.4% | [11] 63.6% | [13] 32.7% | [14] 53.2% | [15] 80.9% | [16] 65.1% | [17] 46.2% | [18] 47.1% | [19] 63.5% | [20] 47.9%

O=C(CN1C(=O)S/C(=C\C(Cl)=C\c2ccccc2)C1=O)NC1CCS(=O)(=O)C1 (stereo not given)
inactive: [1] 74.3% | [2] 77.3% | [3] 95.7% | [4] 99.7% | [5] 94.2% | [6] 80.4% | [7] 34.2% | [8] 94.3% | [9] 78.7% | [10] 59% | [11] 82.8% | [12] 15.3% | [13] 84.9% | [14] 77% | [15] 26.7% | [16] 94.4% | [17] 85.3% | [18] 56.8% | [19] 81.8% | [20] 64%

COc1ccc(-c2cc(-c3cn(-c4cccc(Cl)c4)nc3-c3ccc(OC)cc3)on2)cc1
inactive: [1] 95.3% | [2] 89.9% | [3] 86.9% | [4] 107% | [5] 98.6% | [6] 104% | [7] 74.8% | [8] 83% | [9] 100% | [10] 116% | [11] 113% | [12] 84.7% | [13] 127% | [14] 80.9% | [15] 102% | [16] 108% | [17] 108% | [18] 112% | [19] 112% | [20] 101%
